Data taken from PubChem BioAssay AID2129 (The Scripps Research Institute Molecular Screening Center, 2009).
In all, about 320,000 compounds went through this assay and about 2,200 (0.69%) were called active.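 The calls were made as follows: active = inhibition above the mean of all tested compounds plus 3 SD, cutoff set per campaign (cut at about 30% in these data); inactive = the rest.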 The sample as a whole holds a higher share of actives than the screen did.

These molecules were tested against Bcl-2-like protein 1 (Homo sapiens) (UniProt Q07817) (assay: Bcl-xL/Bim BH3 interaction blockers – biochemical, fluorescence polarization, HTS, primary screen (AID 2129;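 also: 0% = DMSO wells and 100% = unlabeled Bim-BH3 peptide competitor; inhibitors lower millipolarization by displacing the labeled peptide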)). Conditions: GST-Bcl-xL / FITC-Bim BH3 peptide fluorescence polarization; at 10.9 µM; stronger effect = higher value.
Sequence of Bcl-2-like protein 1 (Homo sapiens) (Q07817 whole entry, looked up): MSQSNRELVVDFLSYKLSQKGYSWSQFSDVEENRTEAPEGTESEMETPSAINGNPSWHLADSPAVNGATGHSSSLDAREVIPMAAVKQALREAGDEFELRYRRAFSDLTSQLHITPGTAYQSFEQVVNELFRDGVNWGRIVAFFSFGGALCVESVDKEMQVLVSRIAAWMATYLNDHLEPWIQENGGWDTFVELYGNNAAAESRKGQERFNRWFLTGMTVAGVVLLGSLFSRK
In the case of `O=C(Nc1ccccc1N1CCCC1)c1ccc(F)c(S(=O)(=O)N2CCOCC2)c1`, the inhibition is reported as 1.14% (inactive).
`COc1ccc(C(=O)N2CCCC(C(=O)c3ccccc3OC)C2)cc1OC` (stereo not given) was tested, and the inhibition was 2.42% (inactive).
In the case of `O=C(C1=C(O)C(=O)N(Cc2ccccc2)C1c1ccco1)c1ccco1` (stereo not given), the inhibition is reported as 7.06% (inactive).
For `O=C(NCCc1ccccc1)C1CCN(S(=O)(=O)c2ccc(Br)s2)CC1`, the inhibition was 2.98% (inactive).
For `Cc1noc(C)c1C(=O)NCC1COc2ccccc2O1` (stereo not given), the inhibition was -7.18% (inactive).
With `O=C(c1cc(=O)c2ccccc2o1)N1CCN(c2ccccc2)CC1` the inhibition was -0.91% (inactive).
With `Cc1ccc(SCC(=O)Nc2nncs2)cc1` the inhibition was -0.16% (inactive).
In the case of `O=C(C1CC(=O)N(C2CCCCC2)C1)N1CCN(c2ccccc2)CC1` (stereo not given), the inhibition is reported as 3.83% (inactive).
With `Cc1ccc2nc(SCC(=O)N3CC(C)OC(C)C3)nc(=O)n2c1` (stereo not given) the inhibition was 5.27% (inactive).
With `Cc1ccc(CNC(=O)C(=O)c2cn(CC(=O)N3CCCC3)c3ccccc23)cc1` the inhibition was 5.15% (inactive).
`COc1ccc2nc(N3CCCC(O)C3)c(C#N)cc2c1` (stereo not given) was tested, and the inhibition was 32% (active).
With `COc1cccc(-c2nc(CS(=O)CC(=O)NCc3ccc(F)cc3)c(C)o2)c1` (stereo not given) the inhibition was 7.05% (inactive).
`COc1ccc2cc(C(=O)C3CCCN(C(=O)c4sc(C)nc4C)C3)ccc2c1` (stereo not given) was tested, and the inhibition was 3% (inactive).
`O=C(/C(=C/c1cccc(Cl)c1)c1nc2ccccc2[nH]1)c1ccccc1` was tested, and the inhibition was -0.83% (inactive).
`CCOc1ccc(-n2c(SCC(=O)NC3CCS(=O)(=O)C3)nnc2-c2cccnc2)cc1` (stereo not given) was tested, and the inhibition was -6.49% (inactive).
In the case of `CC[C@]1(O)C[C@@H]2CN(CCc3c([nH]c4ccccc34)[C@@](C(=O)OC)(c3cc4c(cc3OC)N(C)[C@H]3[C@@](O)(C(=O)OC)[C@H](OC(C)=O)[C@]5(CC)C=CCN6CC[C@]43[C@@H]65)C2)C1`, the inhibition is reported as 105% (active).
In the case of `CC1=C(C(=O)OCc2ccccc2)C(c2ccco2)n2ncnc2N1` (stereo not given), the inhibition is reported as 1.01% (inactive).
`CCOc1ccc2[nH]c(=O)c(CN(Cc3nnnn3CCc3ccccc3)CC3CCCO3)cc2c1` (stereo not given) was tested, and the inhibition was 0.19% (inactive).
In the case of `NS(=O)(=O)c1ccc(NC(=O)COC(=O)c2c3c(nc4ccccc24)/C(=C\c2ccc4c(c2)OCO4)CCC3)cc1`, the inhibition is reported as 34.1% (active).
In the case of `Cc1ccc(/C=N/NC(=O)COc2ccccc2-c2ccccc2)cc1`, the inhibition is reported as 68.1% (active).
`Cc1[nH]c2ccccc2c1CCN(Cc1cccs1)C(=S)NC(C)(C)C` was tested, and the inhibition was 3.98% (inactive).
For `CCOC(=O)c1c(C)n(C)c2ccc(OC)c(NC(=O)CN3CCC4(CC3)OCCO4)c12`, the inhibition was -7.5% (inactive).
`CC1(C)Cc2c(C#N)c(SCc3nc4ccccc4[nH]3)nc(N3CCOCC3)c2CO1` was tested, and the inhibition was 6.67% (inactive).
In the case of `CC(C)N(C(=O)COC(=O)c1ccccc1C(=O)N1CCN(c2ccc(F)cc2)CC1)C(C)C`, the inhibition is reported as 10.7% (inactive).
`C/C(=N\Nc1ncc(Cl)cc1Cl)c1ccc(S(=O)(=O)NCc2ccco2)cc1` was tested, and the inhibition was 3.34% (inactive).
`CCOc1cc(CNCCN(C)C)c(Cl)cc1OCC(=O)NCCc1ccccc1` was tested, and the inhibition was -0.08% (inactive).
In the case of `Cn1cccc1C(=O)NNC(=O)COc1ccc(Br)cc1`, the inhibition is reported as 1.85% (inactive).
`CC(CCc1ccccc1)NCC(O)c1cccc([N+](=O)[O-])c1` (stereo not given) was tested, and the inhibition was 1.94% (inactive).
With `O=C(COC(=O)Cn1cnc2ccccc21)Nc1cccc2c1C(=O)c1ccccc1C2=O` the inhibition was 137% (active).
`CCOc1ccc2nc(N3CCCN(C(=O)Nc4ccccc4C)CC3)c(C#N)cc2c1` was tested, and the inhibition was 46.6% (active).
In the case of `Cn1cnnc1SCc1nnc(-c2ccccc2Br)o1`, the inhibition is reported as 2.35% (inactive).
For `O=C(COC(=O)/C=C/c1nc2ccccc2s1)Nc1ccccc1Oc1ccccc1`, the inhibition was -1.24% (inactive).
With `O=C1N[C@@H](Cc2ccccc2)C(=O)N2[C@H]1C[C@]1(Br)c3ccccc3N(S(=O)(=O)c3ccccc3)[C@H]21` the inhibition was 10.4% (inactive).
With `Cc1cc2ccccc2n1CCNC(=O)COc1ccc2ccccc2c1` the inhibition was 4.61% (inactive).
For `NNC(=O)c1oc2nc(-c3ccccc3)cc(-c3ccco3)c2c1N`, the inhibition was -35.7% (inactive).
`COc1ccc(CNC(=O)C2CCN(S(=O)(=O)c3ccc(SC)cc3)CC2)cc1` was tested, and the inhibition was 9.54% (inactive).
In the case of `COC/C=C/C1=CC2=CC(=O)C(C)(OC(=O)CCC(=O)OC)C(=O)C2=CO1` (stereo not given), the inhibition is reported as 46.1% (active).
With `CC(=O)Nc1ccc(NS(=O)(=O)c2cc(C)sc2C)cc1` the inhibition was 1.44% (inactive).
In the case of `COc1cc(C(=O)N2C(=O)c3cccc(N)c3C2=O)cc(OC)c1OC`, the inhibition is reported as 11.8% (inactive).
`Cc1c(Nc2cc(N3CCCC(C)C3)c3nonc3c2[N+](=O)[O-])c(=O)n(-c2ccccc2)n1C` (stereo not given) was tested, and the inhibition was -1.91% (inactive).
With `Cn1c2c(c(=O)n(C)c1=O)C1c3ccccc3OCC1C(C)(C)O2` (stereo not given) the inhibition was 3.9% (inactive).
With `CCn1c(SCC(=O)NC2=NCCS2)nnc1C(C)NC(=O)c1ccccc1F` (stereo not given) the inhibition was -1.19% (inactive).
`O=C(Cn1nc([N+](=O)[O-])nc1Br)NC1CCCCC1` was tested, and the inhibition was 0.58% (inactive).
For `CC[N+](C)(CC)CCC[n+]1c(-c2ccccc2)c2cc(N)ccc2c2ccc(N)cc21`, the inhibition was 123% (active).
With `O=C(CSc1ncccn1)N1CCCC1` the inhibition was 1.98% (inactive).
With `CCOCCCNC(=O)C(NC(=O)CNC(=O)c1ccccc1)c1ccc(OC)cc1` (stereo not given) the inhibition was 3.02% (inactive).
For `COc1ccccc1CCNC(=O)c1c(C)nn(CC(C)C)c1Cl`, the inhibition was 3.1% (inactive).
In the case of `COc1ccc(-n2cnc3cc(NCc4ccco4)ccc32)cc1`, the inhibition is reported as 6.77% (inactive).
For `NS(=O)(=O)c1ccc(N=Nc2c(O)[nH]c3ccc(Br)cc23)cc1`, the inhibition was 37.1% (active).
`O=C(CCCn1c(SCC(=O)c2ccccc2)nc2ccccc2c1=O)NCC1CCCO1` (stereo not given) was tested, and the inhibition was -3.16% (inactive).
With `O=C(N1CCCCC1)N1CCN(C(=O)N2CCCCC2)CC1` the inhibition was 6.91% (inactive).
In the case of `O=C1CCC(=O)N(O)CCCCCNC(=O)CCC(=O)N(O)CCCCCNC(=O)CCC(=O)N(O)CCCCCN1`, the inhibition is reported as 6.42% (inactive).
In the case of `CSCCC(NC(=O)c1ccco1)C(=O)OCC(=O)Nc1ncc(Cl)c(C)c1Cl` (stereo not given), the inhibition is reported as 17.7% (inactive).
With `Cc1ccc2nc(COc3ccc(N(C)S(=O)(=O)c4ccccc4)cc3)cc(=O)n2c1` the inhibition was 36.5% (active).
With `O=C1Nc2ccccc2/C1=C/c1ccnc2ccccc12` the inhibition was 2.91% (inactive).
With `Cc1ccc(S(=O)(=O)CC(=O)NC(C)c2ccccc2)cc1` (stereo not given) the inhibition was -0.31% (inactive).
For `O=C(Nc1cc(S(=O)(=O)N2CCOCC2)ccc1OCC(F)(F)F)c1ccc(N2CCCC2=O)cc1`, the inhibition was -2.38% (inactive).
For `O=C(CCn1c(SCC(=O)c2ccccc2)nc2ccccc2c1=O)NCc1ccc(F)cc1`, the inhibition was 49.4% (active).
For `Cc1ccc(S(=O)(=O)N(C)C)cc1NC(=O)c1n[nH]c(=O)c2ccccc12`, the inhibition was -2.28% (inactive).
With `Cc1nc2cc(NC(=O)NCc3ccccc3)ccc2o1` the inhibition was -3.22% (inactive).
